# Experimental data reported in PubChem BioAssay (Tox21).
# Results filed as inconclusive are left out. A call without a number means that no potency is given here. A number with no mark means an inactive call. Activity calls are given as the source filed them. Calls come from the whole dose curve; as a rule, active = well fitted curve in the direction sought with a large enough effect in the repeat runs; inconclusive = weak or mixed curves; inactive = no such curve, though single readings can be large; an effect the other way counts as inactive or inconclusive.
# How the values were obtained:
# [1] = qHTS RealTime-Glo MT Cell Viability Assay in HepG2 cells - 40 hour (AID 1224870); note: nearly all actives have a fitted effect of over 50% in size
# Method in brief: (§1)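 HepG2 cells mixed with RealTime-Glo MT reagents (NanoLuc plus cell-permeant prosubstrate) were seeded at 600 cells/well, incubated 5 h at 37 C/5% CO2, then pinned with compounds in DMSO; nonlytic luminescence tracked viability during 40 h treatment.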
# [2] = A CellTox Green Cytotoxicity Assay to monitor cytotoxicity in HEK293 cells - 40 hour (AID 1224871); note: nearly all actives have a fitted effect of over 45% in size; note: potency is the fitted concentration of half-maximal effect
# Method in brief: (§2)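 HEK293 cells premixed with CellTox Green dye were seeded at 600 cells/well and left 5 h at 37 C/5% CO2 before pin transfer of 23 nL compound in DMSO. Fluorescence from dye bound to dead-cell DNA was read during 40 h treatment.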
# [3] = qHTS RealTime-Glo MT Cell Viability Assay in HEK293 cells - 16 hour (AID 1224872); note: top concentration of the series differs between compounds; nearly all actives have a fitted effect of over 50% in size
# Method in brief: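 Nonlytic real-time viability readout: viable cells convert prosubstrate to NanoLuc substrate, giving luminescence proportional to live cell number. HEK293, 600 cells/well, compound added after 5 h, continuous culture at 37 C.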
# [4] = qHTS RealTime-Glo MT Cell Viability Assay in HepG2 cells - 8 hour (AID 1224873); note: nearly all actives have a fitted effect of over 55% in size
# Method in brief: as §1
# [5] = qHTS RealTime-Glo MT Cell Viability Assay in HEK293 cells - 40 hour (AID 1224874); details: RealTime-Glo luminescence; max response: hits give low values; note: nearly all actives have a fitted effect of over 50% in size; note: potency is the fitted concentration of half-maximal effect
# Method in brief: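 HEK293 cells mixed with RealTime-Glo reagents (NanoLuc plus cell-permeant prosubstrate) at 600 cells/well, preincubated 5 h at 37 C/5% CO2, then given 23 nL compound in DMSO. Nonlytic luminescence from viable cells was read at 0, 8, 16, 24, 32 and 40 h.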
# [6] = A CellTox Green Cytotoxicity Assay to monitor cytotoxicity in HEK293 cells - 24 hour (AID 1224875); note: nearly all actives have a fitted effect of over 45% in size; note: potency is the fitted concentration of half-maximal effect; for activity change: series mostly up to about 77 µM
# Method in brief: as §2
# [7] = A CellTox Green Cytotoxicity Assay to monitor cytotoxicity in HepG2 cells - 16 hour (AID 1224876); note: nearly all actives have a fitted effect of over 45% in size
# Method in brief: (§3)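 HepG2 cells were seeded together with the CellTox Green dye at 600 cells/well, left 5 h at 37 C/5% CO2, then given compounds in DMSO. Fluorescence from dye bound to dead-cell DNA was read repeatedly over 40 h of treatment at 37 C.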
# [8] = qHTS RealTime-Glo MT Cell Viability Assay in HepG2 cells - 32 hour (AID 1224877); note: nearly all actives have a fitted effect of over 55% in size
# Method in brief: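 Luminescence read-out: viable HepG2 cells reduce a prosubstrate to a NanoLuc substrate, giving a signal proportional to live cell number. Reads taken at 0, 8, 16, 24, 32 and 40 h of compound exposure at 37 C.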
# [9] = A CellTox Green Cytotoxicity Assay to monitor cytotoxicity in HepG2 cells - 24 hour (AID 1224878); note: nearly all actives have a fitted effect of over 45% in size
# Method in brief: as §3
# [10] = A CellTox Green Cytotoxicity Assay to monitor cytotoxicity in HepG2 cells - 40 hour (AID 1224879); note: nearly all actives have a fitted effect of over 40% in size; note: potency is the fitted concentration of half-maximal effect
# Method in brief: as §3
smiles,measurement,setting,value
CC(C)N(CCC(C(N)=O)(c1ccccc1)c1ccccn1)C(C)C (configuration not stated),Potency,[1],inactive
same,Potency,[2],inactive
same,Potency,[3],inactive
same,Potency,[4],inactive
same,max response,[5],2.75%
same,Potency,[6],inactive
same,Potency,[7],inactive
same,Potency,[8],inactive
same,Potency,[9],inactive
same,Potency,[10],inactive
O=NN1CCCCCC1,Potency,[1],inactive
same,Potency,[2],inactive
same,Potency,[3],inactive
same,Potency,[4],inactive
same,max response,[5],0.127%
same,Potency,[6],inactive
same,Potency,[7],inactive
same,Potency,[8],inactive
same,Potency,[9],inactive
same,Potency,[10],inactive
Nc1nc(=S)[nH][nH]1,Potency,[1],inactive
same,Potency,[2],inactive
same,Potency,[3],inactive
same,Potency,[4],inactive
same,max response,[5],1.62%
same,Potency,[6],inactive
same,Potency,[7],inactive
same,Potency,[8],inactive
same,Potency,[9],inactive
same,Potency,[10],inactive
O=C(NC(=O)c1c(F)cccc1F)Nc1ccc(OC(F)(F)C(F)OC(F)(F)F)c(Cl)c1 (configuration not stated),Potency,[1],inactive
same,Potency,[3],inactive
same,Potency,[4],inactive
same,max response,[5],-1.18%
same,Potency,[6],inactive
same,Potency,[7],inactive
same,Potency,[8],inactive
same,Potency,[9],inactive
same,Potency,[10],inactive
O=Cc1ccc(Cl)cc1Cl,Potency,[1],inactive
same,Potency,[3],inactive
same,Potency,[4],inactive
same,max response,[5],-1.06%
same,Potency,[6],inactive
same,Potency,[7],inactive
same,Potency,[8],inactive
same,Potency,[9],inactive
same,Potency,[10],inactive
CO/C=C(/C(=O)OC)c1ccccc1COc1cccc(C(F)(F)F)n1,Potency,[1],inactive
same,Potency,[2],3.89 µM (active)
same,Potency,[5],6.16 µM (active)
same,Potency,[6],inactive
same,Potency,[7],inactive
same,Potency,[8],inactive
same,Potency,[9],inactive
same,Potency,[10],inactive
O=C(O)C1(c2ccc3c(c2)OC[C@H](Cc2ccc(-c4ccccc4)cc2)[C@H]3O)CCCC1,Potency,[1],inactive
same,Potency,[2],34.7 µM (active)
same,Potency,[4],inactive
same,Potency,[6],38.9 µM (active)
same,Potency,[8],inactive
same,Potency,[10],49 µM (active)
CC/C(=N\OC/C=C/Cl)C1=C(O)CC(C2CCOCC2)CC1=O (configuration not stated),Potency,[1],inactive
same,Potency,[3],inactive
same,Potency,[4],inactive
same,max response,[5],0.456%
same,Potency,[6],inactive
same,Potency,[7],inactive
same,Potency,[8],inactive
same,Potency,[9],inactive
same,Potency,[10],inactive
COC(C)(C)CCC[C@H](C)C/C=C/C(C)=C/C(=O)OC(C)C,Potency,[1],inactive
same,Potency,[3],inactive
same,Potency,[4],inactive
same,max response,[5],-3.6%
same,Potency,[6],inactive
same,Potency,[7],inactive
same,Potency,[8],inactive
same,Potency,[9],inactive
same,Potency,[10],inactive
C[N+](C)(C)CCCl,Potency,[1],inactive
same,Potency,[3],inactive
same,Potency,[4],inactive
same,max response,[5],21.2%
same,Potency,[6],inactive
same,Potency,[7],inactive
same,Potency,[8],inactive
same,Potency,[9],inactive
same,Potency,[10],inactive
CC(c1ccc(O)cc1)(c1ccc(O)cc1)c1ccc(O)cc1,Potency,[1],inactive
same,Potency,[2],inactive
same,Potency,[4],inactive
same,Potency,[6],inactive
same,Potency,[7],inactive
same,Potency,[8],inactive
same,Potency,[9],inactive
O=[N+]([O-])c1ccc(F)c([N+](=O)[O-])c1,Potency,[1],inactive
same,Potency,[2],inactive
same,Potency,[4],inactive
same,Potency,[6],inactive
same,Potency,[7],inactive
same,Potency,[8],inactive
same,Potency,[9],inactive
same,Potency,[10],inactive
CCCCCCCCCCOC(=O)c1ccccc1C(=O)OCCCCCCCCCC,Potency,[1],inactive
same,Potency,[3],inactive
same,Potency,[4],inactive
same,max response,[5],0.334%
same,Potency,[6],inactive
same,Potency,[7],inactive
same,Potency,[8],inactive
same,Potency,[9],inactive
same,Potency,[10],inactive
CCCCNP(N)(N)=S,Potency,[1],inactive
same,Potency,[3],inactive
same,Potency,[4],inactive
same,max response,[5],0.198%
same,Potency,[6],inactive
same,Potency,[7],inactive
same,Potency,[8],inactive
same,Potency,[9],inactive
same,Potency,[10],inactive
CCCCCCCCOC(=O)c1ccc(C(=O)OCCCCCCCC)c(C(=O)OCCCCCCCC)c1,Potency,[1],inactive
same,Potency,[3],inactive
same,Potency,[4],inactive
same,max response,[5],-3.25%
same,Potency,[6],inactive
same,Potency,[7],inactive
same,Potency,[8],inactive
same,Potency,[9],inactive
same,Potency,[10],inactive
[O-][Cl+]O,Potency,[1],inactive
same,Potency,[3],inactive
same,Potency,[4],inactive
same,max response,[5],2.38%
same,Potency,[6],inactive
same,Potency,[7],inactive
same,Potency,[8],inactive
same,Potency,[9],inactive
same,Potency,[10],inactive
O=C(NC(=O)c1c(F)cccc1F)Nc1cc(Cl)c(Oc2ncc(C(F)(F)F)cc2Cl)c(Cl)c1,Potency,[1],inactive
same,Potency,[2],inactive
same,Potency,[4],inactive
same,Potency,[6],inactive
same,Potency,[7],inactive
same,Potency,[8],inactive
same,Potency,[9],inactive
same,Potency,[10],inactive
N#CCc1ccccc1,Potency,[1],inactive
same,Potency,[3],inactive
same,Potency,[4],inactive
same,max response,[5],2.97%
same,Potency,[6],inactive
same,Potency,[7],inactive
same,Potency,[8],inactive
same,Potency,[9],inactive
same,Potency,[10],inactive
CCBr,Potency,[1],inactive
same,Potency,[3],inactive
same,Potency,[4],inactive
same,max response,[5],6.85%
same,Potency,[6],inactive
same,Potency,[7],inactive
same,Potency,[8],inactive
same,Potency,[9],inactive
same,Potency,[10],inactive
CCOc1nc(F)cc2nc(S(=O)(=O)Nc3c(Cl)cccc3Cl)nn12,Potency,[1],inactive
same,Potency,[3],inactive
same,Potency,[4],inactive
same,max response,[5],30.5%
same,Potency,[6],inactive
same,Potency,[7],inactive
same,Potency,[8],inactive
same,Potency,[9],inactive
same,Potency,[10],inactive
O=S(=O)(O)C(F)(F)C(F)(F)C(F)(F)C(F)(F)F,Potency,[1],inactive
same,Potency,[2],inactive
same,Potency,[4],inactive
same,Potency,[6],inactive
same,Potency,[8],inactive
same,Potency,[9],inactive
same,Potency,[10],inactive
CCOS(C)(=O)=O,Potency,[1],inactive
same,Potency,[3],inactive
same,Potency,[4],inactive
same,max response,[5],-7.66%
same,Potency,[6],inactive
same,Potency,[7],inactive
same,Potency,[8],inactive
same,Potency,[9],inactive
same,Potency,[10],inactive
C=CC(=O)OCC(C)C,Potency,[1],inactive
same,Potency,[3],inactive
same,Potency,[4],inactive
same,max response,[5],15.8%
same,Potency,[6],inactive
same,Potency,[7],inactive
same,Potency,[8],inactive
same,Potency,[9],inactive
same,Potency,[10],inactive
NCC(CC(=O)O)c1ccc(Cl)cc1 (configuration not stated),"activity change, negative = cytotoxic",[1],-1.34% [at 0.29 µM]
same,"activity change, negative = cytotoxicity",[3],0.531% [at 0.29 µM]
same,"viability change, negative = cytotoxic",[4],0.906% [at 0.29 µM]
same,max response,[5],8.41%
same,activity change,[6],"-19.1% [at 0.29 µM, hits give high values]"
same,cytotoxicity increase,[7],-3.17% [at 0.29 µM]
same,"activity change, negative = cytotoxic",[8],-0.345% [at 0.29 µM]
same,cytotoxicity,[9],-3.56% [at 0.29 µM]
same,cytotoxicity increase,[10],-9.33% [at 0.29 µM]
CCCCOC(=O)c1ccccc1C(=O)OCc1ccccc1,Potency,[1],inactive
same,Potency,[2],inactive
same,Potency,[4],inactive
same,Potency,[6],inactive
same,Potency,[7],inactive
same,Potency,[8],inactive
same,Potency,[9],inactive
same,Potency,[10],inactive
